Data from PubChem BioAssay AID1159580 (chemical genetic matrix, 2015).
Hit rate of the full screen: of about 5,500 compounds, about 2,000 (36%) were called active. Not shown: some 18% with an inconclusive outcome. Rule as the data show it: active = normalized growth mostly below about 0.91 (no sharp cut-off); inconclusive = no clear call, values can overlap the other calls; inactive = mostly above about 0.92. The list shows a part of the results.

Experiment: chemical genetic growth profiling, strain panel (AID 1159580);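 also: tested at 20 µM; growth read once vehicle control cultures reached saturation at 30 °C; 1 = growth at the plate median or of vehicle wells; lower values mean less growth of the strain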
Settings: S. cerevisiae deletion strains, growth OD

Measured: normalized growth

Cc1nn(C)c(C(=O)Sc2ccc(OC(F)(F)F)cc2)c1[N+](=O)[O-]
inactive: locus YAR019C, strain CDC15, stronger effect = lower value 0.977 | locus YBL105C, strain PKC1, stronger effect = lower value 0.974 | locus YBR135W, strain CKS1, stronger effect = lower value 0.969 | locus YBR136W, strain MEC1, stronger effect = lower value 0.984 | locus YBR160W, strain CDC28, stronger effect = lower value 0.977 | locus YDL017W, strain CDC7, stronger effect = lower value 0.977 | locus YDL028C, strain MPS1, stronger effect = lower value 0.985 | locus YDL101C, strain DUN1, stronger effect = lower value 0.978 | locus YDL108W, strain KIN28, stronger effect = lower value 0.98 | locus YDL132W, strain cdc53, stronger effect = lower value 0.952 | locus YDL214C, strain PRR2, stronger effect = lower value 0.946 | locus YDR052C, strain DBF4, stronger effect = lower value 0.983 | locus YDR054C, strain cdc34, stronger effect = lower value 0.952 | locus YDR226W, strain ADK1, stronger effect = lower value 0.982 | locus YDR477W, strain SNF1, stronger effect = lower value 0.993 | locus YER123W, strain YCK3, stronger effect = lower value 0.895 | locus YER133W, strain GLC7, stronger effect = lower value 1 | locus YFL009W, strain cdc4, stronger effect = lower value 0.965 | locus YFL029C, strain CAK1, stronger effect = lower value 0.978 | locus YFR003C, strain YPI1, stronger effect = lower value 0.978 | locus YFR019W, strain FAB1, stronger effect = lower value 0.972 | locus YFR028C, strain CDC14, stronger effect = lower value 0.987 | locus YGR040W, strain KSS1, stronger effect = lower value 1.03 | locus YGR052W, strain FMP48, stronger effect = lower value 0.988 | locus YGR092W, strain DBF2, stronger effect = lower value 0.939 | locus YHR079C, strain IRE1, stronger effect = lower value 0.977 | locus YHR082C, strain KSP1, stronger effect = lower value 0.947 | locus YHR205W, strain SCH9, stronger effect = lower value 0.611 | locus YIL147C, strain SLN1, stronger effect = lower value 0.985 | locus YJL095W, strain BCK1, stronger effect = lower value 0.947 | locus YJL128C, strain PBS2, stronger effect = lower value 0.87 | locus YJL157C, strain FAR1, stronger effect = lower value 0.978 | locus YJR016C, strain ILV3, stronger effect = lower value 0.977 | locus YJR066W, strain TOR1 (second series), stronger effect = lower value 1.02 | locus YJR066W, strain TOR1, stronger effect = lower value 0.936 | locus YKL048C, strain ELM1, stronger effect = lower value 0.989 | locus YKL067W, strain YNK1, stronger effect = lower value 0.96 | locus YKL101W, strain HSL1, stronger effect = lower value 0.985 | locus YKL193C, strain SDS22, stronger effect = lower value 0.975 | locus YKL203C, strain TOR2, stronger effect = lower value 1.13 | locus YLR133W, strain CKI1, stronger effect = lower value 0.949 | locus YLR403W, strain SFP1, stronger effect = lower value 0.99 | locus YML070W, strain DAK1, stronger effect = lower value 0.959 | locus YMR001C, strain CDC5, stronger effect = lower value 0.979 | locus YMR205C, strain PFK2 (second series), stronger effect = lower value 0.965 | locus YMR277W, strain FCP1, stronger effect = lower value 0.968 | locus YNL006W, strain LST8, stronger effect = lower value 0.974 | locus YNL020C, strain ARK1, stronger effect = lower value 0.95 | locus YNL161W, strain CBK1, stronger effect = lower value 0.98 | locus YNL183C, strain NPR1, stronger effect = lower value 1.04 | locus YNL207W, strain RIO2, stronger effect = lower value 0.989 | locus YNL222W, strain SSU72, stronger effect = lower value 0.976 | locus YNL307C, strain MCK1 (second series), stronger effect = lower value 0.918 | locus YOL078W, strain AVO1, stronger effect = lower value 0.972 | locus YOL136C, strain PFK27, stronger effect = lower value 0.935 | locus YOR061W, strain CKA2, stronger effect = lower value 0.95 | locus YOR119C, strain RIO1, stronger effect = lower value 1.11 | locus YOR231W, strain MKK1, stronger effect = lower value 0.884 | locus YOR329C, strain SCD5, stronger effect = lower value 0.982 | locus YPL031C, strain PHO85, stronger effect = lower value 1.01 | locus YPL153C, strain RAD53, stronger effect = lower value 1.03 | locus YPL204W, strain HRR25, stronger effect = lower value 1.06 | locus YPL209C, strain IPL1, stronger effect = lower value 0.981 | locus YPL256C, strain CLN2, stronger effect = lower value 0.952 | locus YPR025C, strain CCL1, stronger effect = lower value 0.981 | locus YPR106W, strain ISR1, stronger effect = lower value 0.959 | locus YPR111W, strain DBF20, stronger effect = lower value 0.932 | strain NNK1, stronger effect = lower value 0.955 | strain TSCII, stronger effect = lower value 0.982
active: locus YHR030C, strain SLT2, stronger effect = lower value 1.25 [resistant] | locus YLR113W, strain HOG1, stronger effect = lower value 0.834
